The molecules below were run against PEG-3 (UniProt Q6IN02) (assay: GAPDH versus PEG-3 reporter suppression – cell-based, luminescence, counter-screen for PEG-3 promoter inhibitor project, SAR follow-up (AID 651551)). Conditions: HeLa PEG-Prom / GAPDH luciferase reporter, 6 or 24 h, run 3, 6 h; at 99 µM (top of the series).
For `COc1ccc(-n2nc(C(=O)NCC(=O)Nc3ccc(OC)c(OC)c3)c3ccccc3c2=O)cc1`, the inhibition % (higher = more inhibition) was 27%. Work on `Cc1cc(NC(=O)c2ccccc2C(F)(F)F)n(-c2nc3ccccc3[nH]2)n1` yielded an inhibition % (higher = more inhibition) of 83.9%. `CCCn1nc(C(=O)Nc2nc(-c3ccccn3)cs2)c2ccccc2c1=O` was tested, and the inhibition % (higher = more inhibition) was 34.4%. For `Cc1cc(NC(=O)c2ccccc2)n(-c2nc3ccccc3n2C)n1`, the inhibition % (higher = more inhibition) was 40.4%. Molecule `Cc1nc(NC(=O)c2ccccc2)sc1-c1csc(Nc2cccc(Cl)c2C)n1` has an inhibition % (higher = more inhibition) of 49.3%. Molecule `Cc1cc(NC(=O)c2ccccc2C)n(-c2nc3ccccc3[nH]2)n1` has an inhibition % (higher = more inhibition) of 53.8%. With `COc1ccc(-n2nc(C(=O)NCC(=O)Nc3cccc(OC)c3)c3ccccc3c2=O)cc1` the inhibition % (higher = more inhibition) was -17.6%. Molecule `CCn1cc(C(=O)NCc2ccco2)c(=O)c2cc(S(=O)(=O)N3CCCC3)ccc21` has an inhibition % (higher = more inhibition) of 15.2%. For `CCn1nc(C(=O)Nc2nc(-c3ccccn3)cs2)c2ccccc2c1=O`, the inhibition % (higher = more inhibition) was 39.7%. In the case of `Cc1nc(NC(=O)c2ccccc2)sc1-c1csc(Nc2ccccc2Cl)n1`, the inhibition % (higher = more inhibition) is reported as 19.9%. With `Cc1cc(NC(=O)c2cccc(C)c2C)n(-c2nc3ccccc3[nH]2)n1` the inhibition % (higher = more inhibition) was 61.3%. Work on `CCCn1nc(C(=O)Nc2nc3ccccc3s2)c2ccccc2c1=O` yielded an inhibition % (higher = more inhibition) of 36.4%. `O=C(Nc1nc(-c2ccccc2)cs1)c1nn(-c2ccccc2)c(=O)c2ccccc12` was tested, and the inhibition % (higher = more inhibition) was 11.7%. Molecule `COc1ccc(Cl)cc1Nc1nc(-c2sc(NC(=O)c3ccccc3)nc2C)cs1` has an inhibition % (higher = more inhibition) of 64.3%. `COc1ccccc1Nc1nc(-c2sc(NC(=O)c3ccco3)nc2C)cs1` showed an inhibition % (higher = more inhibition) of 15.2%. In the case of `COCCCNC(=O)c1ccc(Cn2c(=O)c3ccccc3n(Cc3ccccc3C#N)c2=O)cc1`, the inhibition % (higher = more inhibition) is reported as 12.9%. `Cc1ccc(Cl)cc1Nc1nc(-c2sc(NC(=O)c3ccco3)nc2C)cs1` gave an inhibition % (higher = more inhibition) of 50.8%. `Cc1nc(NC(=O)c2ccccc2)sc1-c1csc(Nc2ccccc2)n1` gave an inhibition % (higher = more inhibition) of 27%. `O=C(Nc1nccs1)c1nn(-c2ccccc2)c(=O)c2ccccc12` showed an inhibition % (higher = more inhibition) of 29.3%. With `COc1ccc(-n2nc(C(=O)NCC(=O)Nc3cc(OC)c(OC)c(OC)c3)c3ccccc3c2=O)cc1OC` the inhibition % (higher = more inhibition) was 9.38%. `Cc1cc(NC(=O)c2ccccc2)n(-c2nc3ccccc3[nH]2)n1` gave an inhibition % (higher = more inhibition) of 76.2%. Molecule `CCCn1nc(C(=O)Nc2nc(-c3ccncc3)cs2)c2ccccc2c1=O` has an inhibition % (higher = more inhibition) of 24.5%. `O=C(Nc1nc2ccccc2s1)c1nn(-c2ccccc2)c(=O)c2ccccc12` showed an inhibition % (higher = more inhibition) of -12.9%.
